Here are results for 88 compounds from ChEMBL document CHEMBL3988442, “University of Dundee, Small-Polar-MMV Screening Library” (2021).

In all, about 69,000 compounds went through this assay and about 950 (1.4%) showed an effect of 50% or more. The sample as a whole holds a higher share of strong results than the screen did.

The test system of this assay is Mycobacterium tuberculosis. Description: Cornell M. t heat shock assay. Also: in the data most compounds retested in dose-response had high values. Type of assay: functional, organism-based. Also on record: dose or concentration left out as unconfirmed.
`CCOC(=O)C(CO)NC(=O)CCc1cccc(OC2CCCC2)c1` (stereo not drawn): the “Percent Effect” value was -10.42%. In the case of `Cc1ccc(C(=O)N2CC(=O)N(Cc3ccco3)CC(O)C2)cc1` (stereo not drawn) it was 34.47%; in that of `CCN1CCOCC12CCN(C(=O)Cc1ccccc1)CC2.O=C(O)C(F)(F)F`, -16.25%.

Take `CCN(CC(=O)NC(C)C)C(=O)c1ccc(-c2ccsc2)nc1C`: the “Percent Effect” value is listed as -31.64%.

Regarding `COc1cc(C(=O)N(C)C)ccc1NC(=O)c1ccsc1`, the “Percent Effect” value is -21.05%.

Consider `COCCN1C[C@H]2CC[C@@H]1CN(CC(=O)Nc1ccn(C)n1)C2`, for which the “Percent Effect” value is listed as -13.49%.

With `c1ccc(CN2C[C@H]3CC[C@@H]2CN(Cc2nnc(C4CC4)o2)C3)cc1`, the “Percent Effect” value is recorded as -5.775%. In the case of `Cl.Fc1ccc(Cc2cnc(C3CCCN3)cn2)cc1` (stereo not drawn) it was -27.64%; in that of `CCc1nnc2n1CCN(Cc1ncc(-c3ccccc3)o1)C2`, 76.57%. In the case of `NC(=O)Cc1ccc(OCc2noc(C(=O)N3CCCC3)n2)cc1` it was -10.23%; in that of `Cc1ccccc1Oc1ncccc1CNS(=O)(=O)N(C)C`, -10.74%. In the case of `CCCn1cc(-c2ccnc(NC3CCc4ccccc43)n2)c(C)n1` (stereo not drawn) it was 18.89%; in that of `COc1c[nH]c(C(=O)Nc2nc(C)cs2)cc1=O`, 69.04%. On to `O=C1NCC2(CCCN(C(=O)CCn3cnc4ccccc43)CC2)O1` (stereo not drawn), for which the “Percent Effect” value worked out at -31.86%. In the case of `O=C(O)C(F)(F)F.O=C(O)C(F)(F)F.c1ccc(OCC2C[C@@H]3[C@@H](C2)OCCN3Cc2ccoc2)nc1` (stereo partly drawn) it was 14.26%; in that of `CCOCC(=O)NCCCn1ccnc1-c1ccccc1`, 0.7963%; in that of `CO[C@H]1CCN(S(=O)(=O)c2cccnc2)[C@@H]2CN(CC3CC3)C[C@H]12.O=C(O)C(F)(F)F.O=C(O)C(F)(F)F`, 2.331%. On to `N#Cc1cccc(CN2CC[C@@H]3[C@@H]2CC(=O)N3Cc2ccncc2)c1.O=C(O)C(F)(F)F.O=C(O)C(F)(F)F`, for which the “Percent Effect” value worked out at 1.363%. In the case of `CC(C)c1noc(CS(=O)(=O)CC(=O)NCc2ccccc2)n1` it was 49.68%. For the compound `c1ccc(Cn2ccnc2CN2CCCC2c2noc(C3CC3)n2)cc1` (stereo not drawn), the “Percent Effect” value turned out to be 104.2%. Take `CN1CCc2nc(C3CCCCN3Cc3ccccc3Cl)ncc2C1` (stereo not drawn): the “Percent Effect” value is given as -4.117%. In the case of `Cc1ccc(C(C)N(C)Cc2nc3c(cnn3C)c(=O)[nH]2)s1` (stereo not drawn) it was 59.53%. In the case of `CCCN1CCN(C(=O)Cn2nc(C(F)(F)F)c(Br)c2C2CC2)CC1` it was -16.27%. Regarding `O=C(NC1CC2(CCN(CCO)CC2)Oc2ccccc21)c1csnn1` (stereo not drawn), the “Percent Effect” value stood at 10.49%. As for `COc1ccc(CN2Cc3nnn(C)c3C(COCCN(C)C)C2)cc1.O=C(O)C(F)(F)F.O=C(O)C(F)(F)F` (stereo not drawn), the “Percent Effect” value is -24.51%. In the case of `Cc1cc(C(F)(F)F)nc(CNc2cc(C)nc3cc(C)nn23)n1` it was 65.55%; in that of `Cc1nc(Nc2cnccn2)cc(C2CCCN2)n1.Cl` (stereo not drawn), -30.38%; in that of `O=C(C1CCC1)N1C[C@@H]2CN(Cc3ccncc3)C(=O)[C@@H]2C1.O=C(O)C(F)(F)F`, 6.384%. In the case of `CCN1C[C@H]2[C@@H](C1)N(S(=O)(=O)c1ccccc1)CC[C@H]2OC.O=C(O)C(F)(F)F` it was 4.433%; in that of `CCOCc1nn(C)c2c1CN(Cc1cccs1)CC2.O=C(O)C(F)(F)F`, 29.88%; in that of `CN(C)CCN1CCCC12CCN(C(=O)c1ccco1)CC2.O=C(O)C(F)(F)F.O=C(O)C(F)(F)F`, -2.887%. In the case of `CC(NC(=O)c1cccc(CN2CCN(C)CC2)c1)c1ccccn1` (stereo not drawn) it was -15.12%; in that of `Cc1ccc(OCCN(C)Cc2nccn2C)c(C)c1`, 55.39%.

Consider `CC(C)CNc1nc(C(=O)/N=c2\[nH]nc(C(C)(C)C)s2)cs1`, for which the “Percent Effect” value is recorded as 29.68%. In the case of `COc1ccc(C(=O)N2CC(=O)N(Cc3cccs3)CC(O)C2)cc1` (stereo not drawn) it was 14.04%; in that of `COc1ccc2[nH]c(CNc3cc(C4CCNCC4)nc(C)n3)cc2c1`, 101.5%. In the case of `O=C(O)C(F)(F)F.O=C(c1ccc[nH]1)N1CCn2cc(Cn3cccn3)nc2C1` it was -0.1806%; in that of `O=C(CN1CCc2ccccc21)Nc1ccc(OC(F)F)cc1`, 99.06%; in that of `CCn1nc(CC(C)C)cc1C(=O)NCCn1cccc1`, 49.17%. In the case of `CCCc1cc(NCCN2CCNC2=O)n2nccc2n1` it was -6.778%; in that of `COCCN1CCc2c(cnc(-c3ccccc3)c2C(=O)O)C1.O=C(O)C(F)(F)F`, -9.252%.

For `CN(C)Cc1ccccc1NC(=O)c1ccc(C#N)cc1`, the “Percent Effect” value is -24.53%. In the case of `CO[C@@H]1CC[C@H]2[C@H]1OCCN2Cc1ccc(F)cc1.O=C(O)C(F)(F)F` it was -14.29%. In the case of `CC(C)Cc1cc(C(=O)NCC2CCCN(Cc3ccco3)C2)on1` (stereo not drawn) it was 16.01%. In the case of `CN(Cc1ccncc1)Cc1nccn1Cc1ccccc1` it was 6.234%; in that of `Cc1nc(N2CCCC2)ccc1NCc1ccccn1`, 4.716%; in that of `CC(C)N(C)Cc1cncc2c1CCN(C1CCOCC1)C2.Cl.Cl.Cl`, 21.63%. Regarding `Cc1cc(C(=O)Nc2cc(C3CC3)n[nH]2)c2c(C)nn(C)c2n1`, the “Percent Effect” value is 28.31%. For `Cl.O=C(NC1CCCC1)c1cc(C2CCCNC2)n[nH]1` (stereo not drawn), the “Percent Effect” value was 2.974%. In the case of `COc1ccc(CNC(=O)C2=NN(c3ccc(C)cc3)C(=O)CN2)cc1` it was 24.03%; in that of `O=C(Nc1ccc(N2CCCC2)nc1)N1CCc2ccccc2C1`, 58.68%. In the case of `O=C(O)C(F)(F)F.O=C1CC[C@H]2[C@H](CCN2c2ncc(F)cn2)N1c1ccccc1` it was 11.33%; in that of `Cc1cccc(=O)n1CCCNc1nc(N(C)C)nc2c1CCNC2`, 44.77%; in that of `CC(C)CS(=O)(=O)N1C[C@H]2C[C@H](C(=O)N3CCCC3)[C@@H](C1)O2`, 18.86%. In the case of `COCCNC(=O)c1sc2ccccc2c1C1CCC(CN)CC1.Cl` (stereo not drawn) it was 16.29%; in that of `CC(CCSc1ccccc1)N1CCN(C(=O)c2cccs2)CC1` (stereo not drawn), 96%; in that of `O=C(N[C@@H]1CN(Cc2ccoc2)C[C@@H]2CCCO[C@@H]21)C1CCC1`, 51.5%.

Consider `O=C(O)C(F)(F)F.O=S(=O)(C1CC1)N1CCCn2cnc(COc3cccnc3)c2C1`, for which the “Percent Effect” value is 9.967%. In the case of `O=C(NC[C@]12COC[C@H]1CN(C1CCOCC1)C2)c1ccco1.O=C(O)C(F)(F)F` it was -7.738%.

Take `COCC(=O)N1CCOCC2(CCN(Cc3cccs3)C2)C1.O=C(O)C(F)(F)F` (stereo not drawn): the “Percent Effect” value is recorded as -21.04%. In the case of `CCCNC(=O)Cn1c(-n2nc(C)cc2C)nc(CCC)cc1=O` it was 96.63%; in that of `CCN1Cc2cc(F)ccc2N(C(C)=O)CCC1=O`, 51.48%; in that of `COc1ccccc1CN1CC(O)CN(C(=O)OCC(C)C)CC1=O` (stereo not drawn), 1.526%. In the case of `NC(=O)NC(=O)CN1CCN(CC2CC2)c2ccccc21` it was 61.15%; in that of `Cc1cc(=O)[nH]c(-n2nc(-c3ccccc3)cc2N)n1`, 105.3%.

Turning to `O=C(O)C(F)(F)F.O=C(c1cnccn1)N1CCC2(CC1)CCN(Cc1ccccn1)C2=O`, the “Percent Effect” value is reported as -24.58%. Take `Cn1ccnc1CN1CCC2(CC1)COC2.O=C(O)C(F)(F)F`: the “Percent Effect” value was found to be 6.701%. As to `Cc1noc(CS(=O)(=O)C(C)C(=O)N(C)c2ccccc2)n1` (stereo not drawn), the “Percent Effect” value amounted to 6.585%.

On to `O=C(O)C(=O)O.c1cc(CN2CCC(c3ccc4c(c3)OCO4)CC2)ccn1`, for which the “Percent Effect” value is recorded as -9.586%.

With `O=C(O)C(F)(F)F.O=C(O)C(F)(F)F.O=C(O)C(F)(F)F.c1cncc(CN2CCCn3nnc(CN4CCCC4)c3C2)c1`, the “Percent Effect” value is -36.4%. For the compound `C[S+]([O-])c1nncn1CC(=O)c1ccc(Br)cc1` (stereo not drawn), the “Percent Effect” value was 11.9%.

In the case of `c1ccc(N2CCCC2)c(NCc2ccncc2)c1`, the “Percent Effect” value is given as -19.28%. As to `CC(=O)N1CCC2(CCCN2Cc2cnn(C)c2)CC1.O=C(O)C(F)(F)F`, the “Percent Effect” value is -13.44%. In the case of `Cn1cc2c(n1)C(CNCc1ccco1)OCC2.O=C(O)C(F)(F)F.O=C(O)C(F)(F)F` (stereo not drawn) it was -43.95%; in that of `NC1(c2nc(-c3cccs3)cc(=O)[nH]2)CCCC1`, -25.86%.

In the case of `c1ccc2c(c1)CCN(c1ncnc3sc4c(c13)CCNC4)C2`, the “Percent Effect” value was 12.7%. In the case of `COc1ccccc1CN1CC(OC)CN(C(=O)CC(C)C)CC1=O` (stereo not drawn) it was -13.24%; in that of `Cn1cc(N2CC3(CCN(Cc4nccs4)CC3)OCC2=O)cn1.O=C(O)C(F)(F)F`, -26.5%. In the case of `COc1ccccc1OCCC(=O)N1CCCCC1c1nccs1` (stereo not drawn) it was -0.6566%; in that of `O=C(C1CCCO1)N1CCC2(CC1)COCCN(Cc1cccnc1)C2.O=C(O)C(F)(F)F.O=C(O)C(F)(F)F` (stereo not drawn), -5.406%; in that of `CCc1nnc2n1CCN(Cc1ncc(-c3ccc(F)cc3)o1)C2`, -9.541%. On to `Cc1nc(C)n(CC2CCCN2Cc2cn3ccccc3n2)n1` (stereo not drawn), for which the “Percent Effect” value was -6.655%. In the case of `COCc1ncn(Cc2nc(-c3ccc(OC)cc3F)oc2C)n1` it was -9.071%; in that of `CNC(=O)COc1ccc(CNc2cncc(-n3cccn3)n2)cc1`, -4.201%. On to `COc1ccc(CN2CCC(c3cc(O)nc(C)n3)C2)c(OC)c1.O=C(O)CC(O)(CC(=O)O)C(=O)O` (stereo not drawn), for which the “Percent Effect” value is listed as -19.34%. In the case of `CC(C)COC(=O)N1CC(=O)N(CCCc2ccccc2)CC(O)C1` (stereo not drawn) it was 54.63%; in that of `COCC(=O)N1CC[C@@H]2O[C@@H](C)C[C@H]2C1`, -1.773%.

Take `CCn1c(NCc2ccccc2)nc2c(C)nn(C)c2c1=O`: the “Percent Effect” value is reported as 12.91%.
